# Tests used:
# [1] = molecular target: T1, Ephrin type-A receptor 3 (Homo sapiens) (UniProt P29320); details: at 10 µM
# T1 sequence (whole entry): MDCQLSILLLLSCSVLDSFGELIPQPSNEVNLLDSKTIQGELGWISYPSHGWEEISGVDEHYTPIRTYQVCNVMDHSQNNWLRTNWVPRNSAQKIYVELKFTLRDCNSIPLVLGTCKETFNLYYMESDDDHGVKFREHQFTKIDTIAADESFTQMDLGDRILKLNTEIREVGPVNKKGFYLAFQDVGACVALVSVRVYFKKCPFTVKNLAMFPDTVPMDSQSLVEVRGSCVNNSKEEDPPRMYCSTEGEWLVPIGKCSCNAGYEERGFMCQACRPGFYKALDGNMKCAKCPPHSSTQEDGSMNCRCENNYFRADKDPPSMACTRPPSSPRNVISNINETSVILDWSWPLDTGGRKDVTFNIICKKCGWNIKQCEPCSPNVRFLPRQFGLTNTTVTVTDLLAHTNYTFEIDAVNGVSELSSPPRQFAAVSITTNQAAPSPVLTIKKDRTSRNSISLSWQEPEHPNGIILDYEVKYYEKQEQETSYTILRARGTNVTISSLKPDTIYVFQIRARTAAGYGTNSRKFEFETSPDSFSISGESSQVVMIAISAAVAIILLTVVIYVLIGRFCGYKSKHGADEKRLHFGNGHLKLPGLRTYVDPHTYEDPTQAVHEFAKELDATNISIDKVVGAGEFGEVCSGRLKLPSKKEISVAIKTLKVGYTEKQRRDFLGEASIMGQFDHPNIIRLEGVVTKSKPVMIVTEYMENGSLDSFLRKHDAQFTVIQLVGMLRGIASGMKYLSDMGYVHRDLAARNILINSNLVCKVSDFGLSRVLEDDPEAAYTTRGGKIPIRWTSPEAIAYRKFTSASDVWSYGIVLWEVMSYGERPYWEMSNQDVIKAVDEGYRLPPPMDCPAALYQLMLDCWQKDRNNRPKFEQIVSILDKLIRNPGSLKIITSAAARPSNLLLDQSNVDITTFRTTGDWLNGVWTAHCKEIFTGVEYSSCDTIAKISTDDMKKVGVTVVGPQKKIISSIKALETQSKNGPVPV
# [2] = molecular target: Ephrin type-A receptor 4 (Homo sapiens) (UniProt P54764); details: at 1 µM
# [3] = molecular target: Ephrin type-A receptor 4 (Homo sapiens) (UniProt P54764); details: at 10 µM
# [4] = molecular target: Ephrin type-A receptor 5 (Homo sapiens) (UniProt P54756); details: at 1 µM
# [5] = molecular target: Ephrin type-A receptor 5 (Homo sapiens) (UniProt P54756); details: at 10 µM
# [6] = molecular target: Ephrin type-A receptor 7 (Homo sapiens) (UniProt Q15375); details: at 1 µM
# [7] = molecular target: Ephrin type-A receptor 7 (Homo sapiens) (UniProt Q15375); details: at 10 µM
# [8] = molecular target: T2, Ephrin type-A receptor 8 (Homo sapiens) (UniProt P29322); details: at 1 µM
# T2 sequence (whole entry): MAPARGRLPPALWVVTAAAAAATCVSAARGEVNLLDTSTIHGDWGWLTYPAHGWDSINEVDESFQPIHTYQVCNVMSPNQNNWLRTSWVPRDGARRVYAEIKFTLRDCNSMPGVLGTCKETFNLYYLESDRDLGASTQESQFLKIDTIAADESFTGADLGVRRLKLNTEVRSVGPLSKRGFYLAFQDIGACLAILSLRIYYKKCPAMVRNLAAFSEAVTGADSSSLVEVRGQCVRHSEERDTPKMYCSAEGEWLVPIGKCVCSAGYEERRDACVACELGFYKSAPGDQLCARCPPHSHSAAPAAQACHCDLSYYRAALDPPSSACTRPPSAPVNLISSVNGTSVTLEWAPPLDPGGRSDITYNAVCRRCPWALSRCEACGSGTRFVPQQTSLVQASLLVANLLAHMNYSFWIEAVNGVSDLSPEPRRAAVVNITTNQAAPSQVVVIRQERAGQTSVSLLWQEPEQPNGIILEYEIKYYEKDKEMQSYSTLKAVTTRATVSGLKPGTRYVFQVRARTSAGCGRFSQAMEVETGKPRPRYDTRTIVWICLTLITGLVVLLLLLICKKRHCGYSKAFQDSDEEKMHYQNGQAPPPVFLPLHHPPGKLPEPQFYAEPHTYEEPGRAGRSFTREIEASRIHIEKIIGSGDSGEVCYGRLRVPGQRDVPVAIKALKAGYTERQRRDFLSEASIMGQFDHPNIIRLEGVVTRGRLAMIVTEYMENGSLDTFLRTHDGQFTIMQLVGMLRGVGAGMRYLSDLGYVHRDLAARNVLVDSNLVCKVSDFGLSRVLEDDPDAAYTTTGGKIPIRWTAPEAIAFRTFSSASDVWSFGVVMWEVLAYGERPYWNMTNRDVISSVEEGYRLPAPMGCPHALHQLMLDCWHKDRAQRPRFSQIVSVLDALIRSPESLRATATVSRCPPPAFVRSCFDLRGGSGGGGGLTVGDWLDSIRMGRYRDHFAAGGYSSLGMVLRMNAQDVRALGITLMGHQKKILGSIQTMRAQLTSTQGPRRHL
# [9] = molecular target: T2, Ephrin type-A receptor 8 (Homo sapiens); details: at 10 µM
# [10] = molecular target: T3, Ephrin type-B receptor 1 (Homo sapiens) (UniProt P54762); details: at 1 µM
# T3 sequence (whole entry): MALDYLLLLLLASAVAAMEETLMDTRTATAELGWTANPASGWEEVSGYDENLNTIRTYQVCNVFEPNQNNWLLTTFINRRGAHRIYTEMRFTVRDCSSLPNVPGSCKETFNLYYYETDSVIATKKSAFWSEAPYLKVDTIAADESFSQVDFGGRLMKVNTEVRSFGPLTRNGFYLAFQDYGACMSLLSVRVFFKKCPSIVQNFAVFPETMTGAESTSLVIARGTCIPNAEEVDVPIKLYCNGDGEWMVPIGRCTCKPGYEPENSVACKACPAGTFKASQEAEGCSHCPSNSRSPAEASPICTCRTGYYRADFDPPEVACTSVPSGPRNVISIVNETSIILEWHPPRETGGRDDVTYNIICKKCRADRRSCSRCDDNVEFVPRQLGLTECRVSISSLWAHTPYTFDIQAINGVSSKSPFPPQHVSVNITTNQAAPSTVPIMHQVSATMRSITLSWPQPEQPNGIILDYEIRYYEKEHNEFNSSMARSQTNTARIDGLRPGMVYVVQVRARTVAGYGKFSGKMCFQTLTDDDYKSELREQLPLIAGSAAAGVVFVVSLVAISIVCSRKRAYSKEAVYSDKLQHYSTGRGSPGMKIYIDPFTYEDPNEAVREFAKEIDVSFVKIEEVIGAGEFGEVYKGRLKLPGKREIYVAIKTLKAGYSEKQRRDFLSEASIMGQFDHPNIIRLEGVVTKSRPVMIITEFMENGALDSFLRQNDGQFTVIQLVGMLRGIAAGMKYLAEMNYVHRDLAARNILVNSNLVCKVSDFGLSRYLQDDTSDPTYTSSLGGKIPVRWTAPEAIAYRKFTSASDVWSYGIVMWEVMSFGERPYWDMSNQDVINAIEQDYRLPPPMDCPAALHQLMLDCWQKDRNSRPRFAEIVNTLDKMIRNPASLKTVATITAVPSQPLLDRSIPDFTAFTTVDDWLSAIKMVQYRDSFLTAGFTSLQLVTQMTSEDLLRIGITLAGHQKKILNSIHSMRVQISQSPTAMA
# [11] = molecular target: T3, Ephrin type-B receptor 1 (Homo sapiens); details: at 10 µM
# [12] = molecular target: Receptor tyrosine-protein kinase erbB-4 (Homo sapiens) (UniProt Q15303); details: at 1 µM
# [13] = molecular target: Receptor tyrosine-protein kinase erbB-4 (Homo sapiens) (UniProt Q15303); details: at 10 µM
# [14] = molecular target: Focal adhesion kinase 1 (Homo sapiens) (UniProt Q05397); details: at 1 µM
# Sequence of Ephrin type-A receptor 7 (Homo sapiens) (Q15375 28-998 limits assumed): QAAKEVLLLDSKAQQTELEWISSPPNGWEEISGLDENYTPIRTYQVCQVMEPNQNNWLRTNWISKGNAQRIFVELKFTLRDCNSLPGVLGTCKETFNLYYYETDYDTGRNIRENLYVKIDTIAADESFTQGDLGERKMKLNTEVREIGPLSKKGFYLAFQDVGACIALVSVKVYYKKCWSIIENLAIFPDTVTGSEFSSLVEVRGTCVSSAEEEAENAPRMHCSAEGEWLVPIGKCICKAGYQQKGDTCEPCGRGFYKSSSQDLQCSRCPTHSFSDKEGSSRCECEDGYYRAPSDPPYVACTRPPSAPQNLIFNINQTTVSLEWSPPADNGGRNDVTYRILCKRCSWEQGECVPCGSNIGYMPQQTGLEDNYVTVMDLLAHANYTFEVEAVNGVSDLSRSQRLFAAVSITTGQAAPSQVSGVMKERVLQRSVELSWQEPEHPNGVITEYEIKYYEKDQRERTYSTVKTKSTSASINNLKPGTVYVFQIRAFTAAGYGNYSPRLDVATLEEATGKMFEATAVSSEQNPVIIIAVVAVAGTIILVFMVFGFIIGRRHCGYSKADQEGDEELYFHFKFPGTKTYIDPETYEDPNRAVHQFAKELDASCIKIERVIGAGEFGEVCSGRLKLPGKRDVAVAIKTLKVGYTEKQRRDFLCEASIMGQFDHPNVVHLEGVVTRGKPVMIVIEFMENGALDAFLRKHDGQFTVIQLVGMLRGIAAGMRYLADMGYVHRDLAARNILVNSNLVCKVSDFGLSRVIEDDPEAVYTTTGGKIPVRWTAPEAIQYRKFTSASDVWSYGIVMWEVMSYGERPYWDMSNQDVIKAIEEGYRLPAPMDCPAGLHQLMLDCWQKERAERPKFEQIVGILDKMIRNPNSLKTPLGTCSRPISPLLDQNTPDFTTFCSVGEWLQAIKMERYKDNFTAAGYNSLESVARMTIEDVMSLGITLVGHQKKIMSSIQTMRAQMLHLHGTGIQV
# Sequence of Receptor tyrosine-protein kinase erbB-4 (Homo sapiens) (Q15303 whole entry): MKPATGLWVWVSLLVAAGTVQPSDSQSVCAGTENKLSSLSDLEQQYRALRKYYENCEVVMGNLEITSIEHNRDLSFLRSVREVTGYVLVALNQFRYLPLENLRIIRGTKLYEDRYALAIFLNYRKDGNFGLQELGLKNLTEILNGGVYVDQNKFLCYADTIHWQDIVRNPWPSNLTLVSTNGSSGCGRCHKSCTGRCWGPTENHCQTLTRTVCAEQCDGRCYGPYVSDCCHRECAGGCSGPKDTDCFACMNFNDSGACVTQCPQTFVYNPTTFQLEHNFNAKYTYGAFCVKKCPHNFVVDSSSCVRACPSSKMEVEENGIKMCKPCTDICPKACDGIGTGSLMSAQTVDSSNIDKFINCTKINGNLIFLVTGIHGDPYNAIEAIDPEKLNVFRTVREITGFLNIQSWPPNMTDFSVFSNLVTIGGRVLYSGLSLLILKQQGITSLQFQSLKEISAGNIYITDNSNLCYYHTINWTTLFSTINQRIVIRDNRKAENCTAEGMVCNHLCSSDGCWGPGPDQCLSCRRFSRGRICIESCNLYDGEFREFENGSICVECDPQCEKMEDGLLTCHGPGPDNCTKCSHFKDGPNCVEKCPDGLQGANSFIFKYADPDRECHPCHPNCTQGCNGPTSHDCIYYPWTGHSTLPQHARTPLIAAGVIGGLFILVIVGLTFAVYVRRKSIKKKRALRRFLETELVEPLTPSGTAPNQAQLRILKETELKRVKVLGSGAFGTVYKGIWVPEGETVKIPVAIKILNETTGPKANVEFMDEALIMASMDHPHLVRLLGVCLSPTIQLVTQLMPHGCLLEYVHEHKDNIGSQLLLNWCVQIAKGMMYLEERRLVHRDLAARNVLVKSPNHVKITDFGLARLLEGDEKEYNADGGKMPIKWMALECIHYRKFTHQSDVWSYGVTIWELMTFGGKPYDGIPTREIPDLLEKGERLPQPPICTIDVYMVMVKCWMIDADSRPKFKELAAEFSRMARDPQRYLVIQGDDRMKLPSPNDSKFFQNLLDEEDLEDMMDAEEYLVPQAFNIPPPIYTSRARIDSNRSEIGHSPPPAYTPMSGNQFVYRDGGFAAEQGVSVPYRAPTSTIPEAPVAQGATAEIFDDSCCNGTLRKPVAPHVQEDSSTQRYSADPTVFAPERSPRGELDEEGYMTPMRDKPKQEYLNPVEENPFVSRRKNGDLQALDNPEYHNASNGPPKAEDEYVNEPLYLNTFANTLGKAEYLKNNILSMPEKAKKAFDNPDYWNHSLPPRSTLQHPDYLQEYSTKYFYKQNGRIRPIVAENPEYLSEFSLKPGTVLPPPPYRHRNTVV
# Sequence of Ephrin type-A receptor 4 (Homo sapiens) (P54764 whole entry): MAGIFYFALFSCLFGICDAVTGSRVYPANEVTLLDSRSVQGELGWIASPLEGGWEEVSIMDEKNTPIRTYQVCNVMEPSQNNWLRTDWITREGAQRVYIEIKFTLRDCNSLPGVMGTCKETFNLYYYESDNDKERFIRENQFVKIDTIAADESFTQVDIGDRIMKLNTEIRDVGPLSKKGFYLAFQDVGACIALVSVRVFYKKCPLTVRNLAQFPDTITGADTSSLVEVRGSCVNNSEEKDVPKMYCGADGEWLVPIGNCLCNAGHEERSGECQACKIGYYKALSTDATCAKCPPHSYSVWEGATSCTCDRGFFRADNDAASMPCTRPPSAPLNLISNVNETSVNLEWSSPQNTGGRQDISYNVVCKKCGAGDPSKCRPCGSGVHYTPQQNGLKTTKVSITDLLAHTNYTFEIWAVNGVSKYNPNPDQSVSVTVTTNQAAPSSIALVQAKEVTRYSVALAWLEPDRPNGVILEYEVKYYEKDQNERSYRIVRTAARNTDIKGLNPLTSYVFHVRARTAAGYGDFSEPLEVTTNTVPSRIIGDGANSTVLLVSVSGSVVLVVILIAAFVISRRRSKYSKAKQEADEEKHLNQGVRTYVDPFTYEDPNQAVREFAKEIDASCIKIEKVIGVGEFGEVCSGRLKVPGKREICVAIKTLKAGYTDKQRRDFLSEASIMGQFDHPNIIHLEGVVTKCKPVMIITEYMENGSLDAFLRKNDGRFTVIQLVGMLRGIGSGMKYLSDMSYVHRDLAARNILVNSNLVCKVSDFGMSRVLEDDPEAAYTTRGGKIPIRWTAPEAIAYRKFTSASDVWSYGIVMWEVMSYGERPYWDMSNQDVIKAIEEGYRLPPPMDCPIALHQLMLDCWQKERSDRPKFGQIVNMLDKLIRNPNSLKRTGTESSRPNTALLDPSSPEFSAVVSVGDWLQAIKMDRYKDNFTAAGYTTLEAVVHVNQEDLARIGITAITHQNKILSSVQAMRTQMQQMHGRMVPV
# Sequence of Ephrin type-A receptor 5 (Homo sapiens) (P54756 whole entry): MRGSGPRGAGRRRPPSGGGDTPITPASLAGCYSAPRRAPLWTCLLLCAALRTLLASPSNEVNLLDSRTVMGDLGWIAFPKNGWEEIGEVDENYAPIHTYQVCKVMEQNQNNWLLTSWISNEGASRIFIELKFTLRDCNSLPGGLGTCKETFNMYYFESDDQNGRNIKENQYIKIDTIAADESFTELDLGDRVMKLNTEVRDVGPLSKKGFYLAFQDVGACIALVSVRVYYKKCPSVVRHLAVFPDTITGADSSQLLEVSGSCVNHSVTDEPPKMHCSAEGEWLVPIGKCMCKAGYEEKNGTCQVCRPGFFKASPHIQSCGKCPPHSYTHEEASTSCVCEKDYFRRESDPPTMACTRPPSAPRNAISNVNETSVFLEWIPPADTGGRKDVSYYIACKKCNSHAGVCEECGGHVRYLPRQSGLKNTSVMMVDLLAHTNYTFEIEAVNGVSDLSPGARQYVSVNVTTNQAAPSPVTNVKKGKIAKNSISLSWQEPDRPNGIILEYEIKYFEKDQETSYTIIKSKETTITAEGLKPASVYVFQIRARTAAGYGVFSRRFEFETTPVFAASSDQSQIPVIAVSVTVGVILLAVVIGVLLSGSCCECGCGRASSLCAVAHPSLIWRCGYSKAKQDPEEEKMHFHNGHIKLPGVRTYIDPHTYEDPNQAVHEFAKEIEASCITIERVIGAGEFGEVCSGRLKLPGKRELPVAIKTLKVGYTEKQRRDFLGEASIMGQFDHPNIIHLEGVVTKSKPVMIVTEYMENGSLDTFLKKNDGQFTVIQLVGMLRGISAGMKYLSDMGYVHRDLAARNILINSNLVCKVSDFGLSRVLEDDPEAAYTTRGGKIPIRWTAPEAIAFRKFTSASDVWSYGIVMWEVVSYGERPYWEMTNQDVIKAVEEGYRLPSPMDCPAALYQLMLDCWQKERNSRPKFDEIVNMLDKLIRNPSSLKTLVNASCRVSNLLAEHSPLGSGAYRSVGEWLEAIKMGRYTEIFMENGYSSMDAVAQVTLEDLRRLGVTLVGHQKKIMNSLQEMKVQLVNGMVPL
smiles,measurement,setting,value
COc1cc2ncnc(Nc3ccc(NC(=O)c4ccccc4)cc3)c2cc1OC,residual activity,[1],102%
same,residual activity,[2],109%
same,residual activity,[3],102%
same,residual activity,[4],104%
same,residual activity,[5],97%
same,residual activity,[6],92%
same,residual activity,[7],66%
same,residual activity,[8],103%
same,residual activity,[9],103%
same,residual activity,[10],97%
same,residual activity,[11],83%
same,residual activity,[12],35%
same,residual activity,[13],6%
same,residual activity,[14],142%

# From ChEMBL document CHEMBL2218924, “A broad activity screen in support of a chemogenomic map for kinase signalling research and drug discovery” (Biochem J, 2013)
